# From PubChem BioAssay AID652154 (Broad Institute, 2013)
# Where “and” joins values, the source holds several entries; their conditions need not be identical. Identical values can stand only once. The campaign covered roughly 360,000 compounds. About 4,200 (1.2%) were called active. For the sample, actives were picked, then their nearest neighbours and some compounds at random. Values without a mark were called inactive.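 How the source made its calls: active means mean replicate inhibition at least 60% with every replicate also reaching 60%; inconclusive means only one of the two criteria is met; inactive means mean below 60% and not all replicates reaching 60%.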
# Assay: PAX8 transcriptional activity inhibition in RMG-I – RMG-I cells, luciferase, single concentration, primary screen (AID 652154);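 further: luciferase light reporting Pax8 driven TPO promoter activity; plate controls were median of neutral control wells for no effect and mitoxantrone controls for full effect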
# Settings: RMG-I TPO-luciferase reporter, SteadyGlo, 24 h; at 12.6 µM; hits give high values
row,Compound,inhibition
1,CC(C)C#Cc1ccc([C@H]2[C@@H](CO)N3CCCCN(C(=O)Nc4ccccc4)C[C@H]23)cc1,7.15%
2,CC1Cc2ccccc2N1C(=O)CSc1nnc(-c2ccc(S(=O)(=O)N3CCCC3)cc2)n1C (stereo unspecified),20.8%
3,OC[C@H]1[C@@H](c2ccc(-c3ccccc3F)cc2)[C@@H]2CN(Cc3ccncc3)CCCCN12,17.2%
4,C[C@H](NC(=O)C[C@@H]1CC[C@@H]2[C@H](COC[C@@H](O)CN2C(=O)Nc2cc(Cl)cc(Cl)c2)O1)c1ccccc1,49.2%
5,C[C@@H]1CN([C@H](C)CO)C(=O)c2cccc(NC(=O)c3nc4ccccc4s3)c2O[C@H]1CN(C)Cc1ccccc1,-1.34%
6,CN1C[C@H](O)COC[C@H]2O[C@H](CC(=O)NC3CCC3)CC[C@@H]21,-17.3%
7,O=C([C@H]1[C@H](CO)[C@H]2Cn3c(ccc(C4=CCCC4)c3=O)[C@@H]1N2C(=O)c1ccncc1)N1CCCCC1,0.28%
8,COc1cc(/C=N/NC(=O)c2ccc(N3CCCC3=O)cc2)ccc1O,86.3% (active)
9,O=C(C[C@H]1CC[C@H]2[C@@H](COC[C@@H](O)CN2CCC(F)(F)F)O1)NCc1ccc2c(c1)OCO2,-15.5%
10,O=c1ccc2c(-c3ccccc3S(=O)(=O)O)c3ccc(O)c(O)c3oc-2c1O,65.9% (active)
11,CC(C)NC(=O)N1C[C@H]2[C@@H](c3ccccc31)[C@H](CO)N2C(=O)c1ccccc1F,-9.19%
12,Cc1ccccc1-c1n[nH]c(=S)n1/N=C/c1ccc(-c2ccccc2Br)o1,-5.71%
13,COC(=O)[C@@]1(Cc2ccc(F)cc2)[C@H]2c3cc(C(=O)N4CCCC4)n(C[C@H](O)CO)c3C[C@H]2CN1C(=O)c1ccccc1,0.0525%
14,CN(C)C(=O)C[C@@H]1CC[C@@H](NC(=O)NC2CCCC2)[C@@H](CO)O1,-11%
15,C/C=C/c1ccc([C@@H]2[C@H](CO)N(C(C)=O)[C@H]2CN(CC)C(=O)CN(C)C)cc1,9.68%
16,C[C@@H]1CN([C@H](C)CO)C(=O)c2cc(NC(=O)Nc3ccc(F)cc3)ccc2O[C@@H](C)CCCCO[C@@H]1CN(C)CC1CCCCC1,17%
17,CC(=O)N[C@@H]1CC[C@@H](CCNC(=O)C2CC2)O[C@H]1CO,11.9%
18,C[C@@H]1CN([C@@H](C)CO)C(=O)Cc2cc(NS(=O)(=O)c3ccc(Cl)cc3)ccc2O[C@H]1CN(C)Cc1ccc(C(F)(F)F)cc1,84.5% (active)
19,Cc1onc(-c2ccccc2)c1C(=O)N=C(N)c1ccc(Cl)cc1,8.52%
20,Cc1ccc(C)c(Cn2nnc3c(=O)[nH]c(C(=O)Nc4ccc(F)cc4)nc32)c1,-3.4%
21,Cn1cnc(S(=O)(=O)N2C[C@H](O)COC[C@@H]3O[C@H](CC(=O)NC4CCCC4)CC[C@H]32)c1,-34%
22,Cc1cccc(-c2ccc(C3[C@@H]4CN(C(=O)Nc5ccc(C(F)(F)F)cc5)C[C@H]3N4)cc2)c1 (stereo partly specified),116% (active) and 119% (active)

row,Compound,inhibition
1,CC(C)NC(=O)N1C[C@@H]2[C@H](c3ccccc31)[C@H](CO)N2C(=O)c1ccccn1,-13.7%
2,COc1ccc(S(=O)(=O)Nc2ccc3c(c2)CC(=O)N([C@H](C)CO)C[C@H](C)[C@H](CN(C)Cc2ccc(C(F)(F)F)cc2)O3)cc1,7.06%
3,C[C@H]1CCCCO[C@H](CN(C)CC2CCCCC2)[C@@H](C)CN([C@@H](C)CO)C(=O)c2cc(NS(=O)(=O)c3ccc(Cl)cc3)ccc2O1,68.9% (active)
4,CCS(=O)(=O)Nc1ccc2c(c1)C(=O)N(C)[C@@H]1CC[C@@H](CC(=O)N3CCCCC3)O[C@H]1CO2,-5.14%
5,C[C@H](CO)N1C[C@H](C)[C@H](CN(C)C(=O)NC2CCCCC2)OCCCC[C@H](C)Oc2ccc(NC(=O)Nc3ccc4c(c3)OCO4)cc2C1=O,29.3%
6,O=C(CCCCCn1c(=S)[nH]c2cc3c(cc2c1=O)OCO3)N1CCN(c2ccc(F)cc2)CC1,3.47%
7,O=C(NC(Cc1c[nH]c2ccccc12)C(=O)N/N=C/c1ccc(Br)cc1)c1cccs1 (stereo unspecified),-2.62%
8,C[C@@H]1CN([C@H](C)CO)C(=O)c2cc(NC(=O)Nc3ccccc3)ccc2O[C@@H](C)CCCCO[C@@H]1CN(C)Cc1ccncc1,6.95%
9,Cc1ccc(S(=O)(=O)Nc2ccc3c(c2)C(=O)N([C@@H](C)CO)C[C@@H](C)[C@H](CN(C)C(=O)Nc2cccc4ccccc24)OCCCC[C@H](C)O3)cc1,22.8%
10,COC(=O)CSc1nnc(NC(=O)CCc2ccccc2)s1,-0.955%
11,CS(=O)(=O)N1CCc2cc(C(=O)Nc3ccccc3)ccc21,-94%
12,CN(CC1CCCO1)S(=O)(=O)c1ccc(C(=O)Nc2ccc([N+](=O)[O-])cc2)cc1 (stereo unspecified),-4.55%
13,Fc1ccc(/C=N/n2c(COc3ccccc3)n[nH]c2=S)cc1,-9.55%
14,C[C@@H]1CCCCO[C@@H](CN(C)Cc2ccc(Cl)c(Cl)c2)[C@H](C)CN([C@@H](C)CO)C(=O)c2cc(NS(C)(=O)=O)ccc2O1,6.58%
15,CC(C)c1cn(CC[C@@H]2CC[C@@H](NC(=O)C3CCC3)[C@@H](CO)O2)nn1,2.99%
16,S=c1[nH]nc(-c2cccs2)n1/N=C/c1cn(-c2ccccc2)nc1-c1ccc(Cl)cc1,3.55%
17,CC=Cc1ccc2n(c1=O)C[C@H]1[C@H](CO)[C@@H](C(=O)N3CCCCC3)N(Cc3ccccn3)[C@@H]21 (mixture of isomers),0.555%
18,CCOc1cc(C(=O)N2CCc3cc(OC)c(OC)cc3C2)ccc1OC(F)F,86.2% (active)
19,C[C@H]1CN([C@@H](C)CO)S(=O)(=O)c2ccc(C3=CCCC3)cc2O[C@H]1CN(C)C(=O)Nc1ccc2c(c1)OCO2,19.4%
20,CN1c2ccc(Br)cc2[C@H]2[C@H](CCN2S(=O)(=O)c2ccccc2)[C@@H]1CO,0.611%
21,CC[C@]1(O)C[C@@H]2CN(CCc3c([nH]c4ccccc34)[C@@](C(=O)OC)(c3cc4c(cc3OC)N(C)[C@H]3[C@@](O)(C(=O)OC)[C@H](OC(C)=O)[C@]5(CC)C=CCN6CC[C@]43[C@@H]65)C2)C1,94.6% (active)
22,N#Cc1c(NC(=O)C2CCCO2)sc2c1CCCCC2 (stereo unspecified),-175%

row,Compound,inhibition
1,COc1ccc(CN(C)C[C@@H]2OCCCC[C@@H](C)Oc3ccc(NS(=O)(=O)c4ccc(F)cc4)cc3C(=O)N([C@@H](C)CO)C[C@H]2C)cc1,-7.37%
2,COc1cccc(-c2cnc3c(c2)C(=O)N([C@@H](C)CO)C[C@@H](C)[C@@H](CN(C)Cc2ccc(C(=O)O)cc2)O3)c1,-16.9%
3,O=S(=O)(NC1CCCCC1N1CCCCC1)c1ccc(Cl)cc1 (stereo unspecified),7.52%
4,C[C@@H]1CN([C@H](C)CO)C(=O)c2cc(NC(=O)Nc3ccccc3)ccc2O[C@@H](C)CCCCO[C@H]1CN(C)Cc1ccc(C(F)(F)F)cc1,77.3% (active)
5,COc1ccc(-c2cc(C(=O)N(C)Cc3ccc(OC)c(OC)c3OC)c3ccccc3n2)cc1OC,27.1%
6,C[C@@H]1CCCCO[C@@H](CN(C)Cc2ccncc2)[C@H](C)CN([C@H](C)CO)C(=O)c2cc(NC(=O)NC3CCCCC3)ccc2O1,8.64%
7,CC(C)(COC(=O)Nc1ccccc1)COC(=O)Nc1ccccc1,-10.7%
8,COc1ccc(NC(=O)N[C@H]2CC[C@H](CCn3cc(-c4ccccc4F)nn3)O[C@H]2CO)cc1,-4.51%
9,CN(C(=O)CN1C(=O)S/C(=C\c2ccccc2F)C1=O)C1CCS(=O)(=O)C1 (stereo unspecified),10.3%
10,Cc1cc(C(=O)Nc2cccc3c2O[C@@H](CN(C)C(=O)Nc2ccc(F)cc2)[C@H](C)CN([C@@H](C)CO)C3=O)n(C)n1,7.05%
11,C[C@@H]1CCCCO[C@H](CN(C)S(=O)(=O)c2ccccc2)[C@@H](C)CN([C@@H](C)CO)C(=O)c2cc(NS(=O)(=O)c3ccccc3)ccc2O1,0.573%
12,O=C(C1CCCCC1)N1C[C@@H]2N[C@H](C1)C2c1ccc(-c2cccc(F)c2)cc1 (stereo partly specified),-14.7% and -21.2%
13,CO[C@H]1CN(C)C(=O)c2cc(NC(=O)c3ccc4c(c3)OCO4)ccc2OC[C@@H](C)N(CCC(F)(F)F)C[C@H]1C,-3.09%
14,Cc1ccc(-c2nc3ccc(Cl)cn3c2Cc2ccccc2)cc1,-103%
15,CCc1cccc(NC(=O)O[C@H]2[C@H](OC(=O)Nc3ccccc3-c3ccccc3)[C@H](OC(=O)Nc3ccccc3-c3ccccc3)[C@@H](OC)O[C@@H]2CO)c1,43.4%
16,C[C@@H]1CCCCO[C@H](CN(C)CC2CCCCC2)[C@H](C)CN([C@H](C)CO)C(=O)c2cc(NC(=O)Nc3ccc(F)cc3)ccc2O1,69.8% (active)
17,COc1ccc(NC(=O)N(C)C[C@@H]2Oc3ccc(NC(=O)CCCN(C)C)cc3CC(=O)N([C@H](C)CO)C[C@H]2C)cc1,2.7%
18,CO[C@H]1O[C@H](CO)[C@@H](OC(=O)Nc2ccccc2)[C@H](OC(=O)Nc2ccc3c(c2)OCO3)[C@H]1OC(=O)Nc1ccc2c(c1)OCO2,16.9%
19,COc1ccccc1-n1cn[nH]c1=S,8.11%
20,Cn1cnc(CCNC(=O)C[C@H]2CC[C@@H]3[C@H](COC[C@@H](O)CN3C(=O)Nc3ccc(Cl)cc3)O2)c1,-17.8%
21,C[C@@H]1CCCCO[C@@H](CN(C)Cc2ccc(C(F)(F)F)cc2)[C@H](C)CN([C@H](C)CO)C(=O)c2cc(NS(=O)(=O)c3ccc(F)cc3)ccc2O1,104% (active)
22,Cc1cccc(NC(=O)c2ccc([N+](=O)[O-])o2)c1,86.2% (active)
